Assay [1] is described as follows: qHTS assay to identify small molecule antagonists of the thyroid receptor (TR) signaling pathway - cell viability counter screen (AID 743064). Note: nearly all actives have a fitted effect of over 50% in size. Note: potency is the fitted concentration of half-maximal effect. Conditions: GH3.TRE-Luc viability, CellTiter-Fluor, 24 h; series mostly up to 70.3 µM. The procedure, abridged:
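Counter screen for cytotoxicity: compound plus T3 (1 nM final) on GH3.TRE-Luc cells, 23.5 h at 37 °C, then fluorescence viability readout with CellTiter-Fluor.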
(Quantitative high-throughput screening tests each substance at several concentrations.)

The nature of assay [2]: qHTS assay to identify small molecule antagonists of the estrogen receptor alpha (ER-alpha) signaling pathway - cell viability counter screen (AID 743074; calls by dose curve;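 note: HEK293 cells carrying ER-alpha-UAS-bla reporter stimulated with 17beta-estradiol; nearly all actives have a fitted effect of over 45% in size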). As to conditions: ERalpha-bla HEK293 viability, CellTiter-Glo luminescence, 18 h; series mostly up to 69.4 µM.
Assay [3] can be described thus: qHTS assay to identify small molecule antagonists of the estrogen receptor alpha (ER-alpha) signaling pathway using the BG1 cell line - cell viability counter screen (AID 743081).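 Note: compound given together with 17beta-estradiol as the ER stimulus; nearly all actives have a fitted effect of over 45% in size.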 As to conditions: BG1Luc4E2 viability, CellTiter-Fluor, 22 h; series mostly up to 70.3 µM.
Another assay addresses Aromatase (Homo sapiens) (UniProt P11511). Nature of the assay: qHTS assay to identify aromatase inhibitors (AID 743083). Note: nearly all actives have a fitted effect of over 55% in size. Note: potency is the fitted concentration of half-maximal effect. As to conditions: MCF-7 aro ERE, testosterone-driven ERE luciferase, 24 h; series mostly up to 70.3 µM.
A short description of assay [4]: qHTS assay to identify aromatase inhibitors - cell viability counter screen (AID 743084).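 Note: cells stimulated with testosterone during compound exposure; nearly all actives have a fitted effect of over 55% in size.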 As to conditions: MCF-7 aro ERE viability, CellTiter-Fluor, 24 h; series mostly up to 70.3 µM.
Assay [5] has as its target Aryl hydrocarbon receptor (Homo sapiens) (UniProt P35869). As to the kind of experiment: qHTS assay to identify small molecule that activate the aryl hydrocarbon receptor (AhR) signaling pathway (AID 743085).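 Note: HG2L7.5c1 human HepG2 liver cells with stably integrated DRE-driven firefly reporter; nearly all actives have a fitted effect of over 15% in size.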 Conditions: HepG2 AhR-luc (HG2L7.5c1), luciferase, 24 h; series mostly up to 70.3 µM. The method, boiled down:
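Measured in HG2L7.5c1 cells: CellTiter-Fluor signal (30 min incubation, 37C) for viability, then luciferase luminescence (30 min, room temperature). Compound contact time was 24 h at 37C, following a 5 h pre-incubation.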

A short description of assay [6]: qHTS assay to identify small molecule that activate the aryl hydrocarbon receptor (AhR) signaling pathway - cell viability counter screen (AID 743086).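 Note: HepG2 liver cells carrying the AhR DRE luciferase reporter; nearly all actives have a fitted effect of over 45% in size.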 As to conditions: HepG2-AhR-luc viability, CellTiter-Fluor, 24 h; series mostly up to 70.3 µM. The method, boiled down:
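Cytotoxicity counter screen: CellTiter-Fluor signal (30 min, 37 C) in 4000 HepG2 cells/well carrying the DRE-luciferase reporter, following 24 h compound exposure at 37 C.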

Assay [7] deals with Peroxisome proliferator-activated receptor gamma (Homo sapiens) (UniProt P37231). As to the kind of experiment: qHTS assay to identify small molecule agonists of the peroxisome proliferator-activated receptor gamma (PPARg) signaling pathway (AID 743094; active = well fitted activation curve with a large enough effect in the signal ratio in the repeat runs, not every such curve was filed as active; the % refers to the signal ratio). As to conditions: HEK293H PPARg-UAS-bla, beta-lactamase FRET ratio, 17 h; series mostly up to 57 µM. The method, boiled down:
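Beta-lactamase FRET fluorescence was the read-out after a 1 h room-temperature substrate step, following 17 h compound treatment at 37C of HEK293H cells expressing a UAS-driven bla reporter responsive to PPARg.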

The nature of assay [8]: qHTS assay to identify small molecule antagonists of the peroxisome proliferator-activated receptor gamma (PPARg) signaling pathway - cell viability counter screen (AID 743194). Note: nearly all actives have a fitted effect of over 55% in size. Conditions: PPARg-bla HEK293H viability, CellTiter-Glo luminescence, 17 h; Potency: co-treated with 50 nM rosiglitazone unless noted; series mostly up to 62.6 µM. The procedure, abridged:
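Viability was measured as CellTiter-Glo luminescence in GeneBLAzer PPARg UAS-bla HEK293H cells. These cells had been exposed 17 h at 37 C to compounds together with rosiglitazone at 50 nM final, with the beta-lactamase readout taken in the same wells.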

The nature of assay [9]: qHTS assay for small molecule agonists of the antioxidant response element (ARE) signaling pathway (AID 743202; active = well fitted activation curve with a large enough effect in the signal ratio in the repeat runs, not every such curve was filed as active; the % refers to the signal ratio; note: potency is the fitted concentration of half-maximal effect). As to conditions: HepG2 ARE-bla reporter, beta-lactamase FRET, 16 h; series mostly up to 73.3 µM. The method, boiled down: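 Quantitative high-throughput format in HepG2 cells bearing an integrated ARE-beta-lactamase reporter. Compound exposure lasted 16 h at 37 C, and fluorescence was read 2 h after adding LiveBLAzer B/G substrate at room temperature.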

Assay [10] in a line: qHTS assay for small molecule agonists of the antioxidant response element (ARE) signaling pathway - cell viability counter screen (AID 743203; calls by dose curve; note: nearly all actives have a fitted effect of over 55% in size). Conditions: ARE-bla HepG2 viability, CellTiter-Glo luminescence, 16 h; series mostly up to 73.3 µM. The procedure, abridged: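 HepG2 cells carrying ARE-driven beta-lactamase; 2,000 cells/well; 5 hrs plating; compound pinned from DMSO; 16 hrs 37C/5% CO2; CellTiter-Glo added; 30 min RT; luminescence.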

The nature of assay [11]: qHTS assay for small molecule activators of the heat shock response signaling pathway - cell viability counter screen (AID 743209). Note: nearly all actives have a fitted effect of over 50% in size. Conditions: HSE-bla HeLa viability, CellTiter-Glo luminescence, 5 h; series mostly up to 62.6 µM. The procedure, abridged: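 Luminescence from CellTiter-Glo, added after the beta-lactamase FRET read, gave the viability signal. Cells were HSE-bla HeLa treated with DMSO-dissolved compounds for 5 h at 37 C following overnight plating.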

Assay [12] is described as follows: qHTS assay for small molecule activators of the heat shock response signaling pathway (AID 743210; active = well fitted activation curve with a large enough effect in the signal ratio in the repeat runs, with a control signal flat, not every such curve was filed as active; the % refers to the signal ratio;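 note: HeLa cells with beta-lactamase reporter driven by heat shock elements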). As to conditions: HeLa HSE-bla reporter, beta-lactamase ratio, 5 h; series mostly up to 62.6 µM. The procedure, abridged: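 HeLa HSE-bla cells, overnight plating; cpd in DMSO 5 h, 37 C; LiveBLAzer B/G FRET substrate 2.5 h RT; fluorescence intensity read.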
A short description of assay [13]: qHTS assay to identify small molecule agonists of the peroxisome proliferator-activated receptor delta (PPARd) signaling pathway - cell viability counter screen (AID 743211). Note: nearly all actives have a fitted effect of over 55% in size. Conditions: PPARd-bla HEK293H viability, CellTiter-Glo luminescence, 17 h; series mostly up to 62.6 µM. The procedure, abridged:
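Following 5 h plating at 37 C and 5% CO2, PPARd UAS-bla HEK293H cells took up test compounds for 17 h. Viability was quantified by luminescence 30 min after CellTiter-Glo addition at room temperature.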

For assay [14], the target named is Peroxisome proliferator-activated receptor delta (Homo sapiens) (UniProt Q03181). As to the kind of experiment: qHTS assay to identify small molecule agonists of the peroxisome proliferator-activated receptor delta (PPARd) signaling pathway (AID 743212; calls by dose curve;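 note: HEK293H cells with PPARd UAS beta-lactamase reporter GeneBLAzer system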). As to conditions: HEK293H PPARd-UAS-bla, beta-lactamase FRET ratio, 17 h; series mostly up to 62.6 µM. The procedure, abridged: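 HEK293H PPARd-bla cells; 5 h preincubation 37 C/5% CO2; compound (DMSO) 37 C; LiveBLAzer B/G FRET substrate 2 h RT; fluorescence intensity.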
Chain of Peroxisome proliferator-activated receptor delta (Homo sapiens) (Q03181 whole entry, looked up): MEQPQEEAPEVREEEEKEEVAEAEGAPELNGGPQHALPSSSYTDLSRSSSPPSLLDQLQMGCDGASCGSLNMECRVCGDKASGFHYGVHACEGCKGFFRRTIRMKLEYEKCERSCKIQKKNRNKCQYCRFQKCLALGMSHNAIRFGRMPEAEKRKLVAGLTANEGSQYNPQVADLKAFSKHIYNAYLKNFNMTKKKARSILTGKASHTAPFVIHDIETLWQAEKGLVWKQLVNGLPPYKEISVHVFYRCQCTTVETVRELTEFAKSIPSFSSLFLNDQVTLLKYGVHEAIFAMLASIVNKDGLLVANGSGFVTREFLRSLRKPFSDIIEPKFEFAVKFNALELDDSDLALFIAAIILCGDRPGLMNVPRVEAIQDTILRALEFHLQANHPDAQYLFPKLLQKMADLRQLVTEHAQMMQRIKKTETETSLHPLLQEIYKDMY

Assay [15] can be described thus: qHTS assay to identify small molecule antagonists of the thyroid receptor (TR) signaling pathway (AID 743065). Note: nearly all actives have a fitted effect of over 55% in size. Note: potency is the fitted concentration of half-maximal effect. Conditions: GH3.TRE-Luc, T3-stimulated luciferase inhibition, 23.5 h; series mostly up to 70.3 µM. The procedure, abridged: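 Antagonism measured as loss of luciferase signal in GH3 cells stably carrying a TRE-luciferase reporter, co-treated with compound and T3 (1 nM final) for 23.5 h at 37 C. Viability was read in the same well by CellTiter-Fluor.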

In assay [16] the test system is thyroid hormone receptor (rat, GH3 cells). As to the kind of experiment: qHTS assay to identify small molecule agonists of the thyroid receptor (TR) signaling pathway (AID 743066; calls by dose curve). As to conditions: GH3.TRE-Luc cells, TR agonist luciferase, 24 h; series mostly up to 83.9 µM.

Each structure is given as a SMILES string. Several values for one entry are separate records, joined by “and”; a condition that tells them apart may be missing. Equal values may be shown once. Records with an inconclusive call do not appear. Activity calls are given as the source filed them. Unless noted, calls come from the whole dose curve; as a rule, active = well fitted curve in the direction sought with a large enough effect in the repeat runs; inconclusive = weak or mixed curves; inactive = no such curve, though single readings can be large; an effect the other way counts as inactive or inconclusive.

Results on ten molecules are retold here after PubChem BioAssay (Tox21).

Chain of Aryl hydrocarbon receptor (Homo sapiens) (P35869 whole entry, looked up): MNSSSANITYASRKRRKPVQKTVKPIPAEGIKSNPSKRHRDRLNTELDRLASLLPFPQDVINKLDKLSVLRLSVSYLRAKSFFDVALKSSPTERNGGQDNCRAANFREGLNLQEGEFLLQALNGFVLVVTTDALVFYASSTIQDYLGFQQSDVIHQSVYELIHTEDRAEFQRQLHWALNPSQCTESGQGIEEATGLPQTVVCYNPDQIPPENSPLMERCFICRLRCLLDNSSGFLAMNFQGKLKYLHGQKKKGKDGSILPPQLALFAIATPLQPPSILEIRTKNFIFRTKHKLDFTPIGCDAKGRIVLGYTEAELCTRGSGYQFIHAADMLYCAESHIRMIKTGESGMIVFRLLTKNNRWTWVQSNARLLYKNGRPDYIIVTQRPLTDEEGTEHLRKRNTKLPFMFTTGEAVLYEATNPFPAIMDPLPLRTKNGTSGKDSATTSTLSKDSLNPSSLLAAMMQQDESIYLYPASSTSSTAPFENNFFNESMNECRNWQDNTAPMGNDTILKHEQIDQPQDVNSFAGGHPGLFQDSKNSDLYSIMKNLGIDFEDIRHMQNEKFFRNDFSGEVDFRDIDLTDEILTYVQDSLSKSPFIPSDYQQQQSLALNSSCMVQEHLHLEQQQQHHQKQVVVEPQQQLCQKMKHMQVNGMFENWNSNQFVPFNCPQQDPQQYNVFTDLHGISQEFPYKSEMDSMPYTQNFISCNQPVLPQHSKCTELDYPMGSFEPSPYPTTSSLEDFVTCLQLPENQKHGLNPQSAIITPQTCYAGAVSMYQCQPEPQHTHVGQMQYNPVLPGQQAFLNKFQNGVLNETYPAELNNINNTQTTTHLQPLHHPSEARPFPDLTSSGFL
Chain of Peroxisome proliferator-activated receptor gamma (Homo sapiens) (P37231 whole entry, looked up): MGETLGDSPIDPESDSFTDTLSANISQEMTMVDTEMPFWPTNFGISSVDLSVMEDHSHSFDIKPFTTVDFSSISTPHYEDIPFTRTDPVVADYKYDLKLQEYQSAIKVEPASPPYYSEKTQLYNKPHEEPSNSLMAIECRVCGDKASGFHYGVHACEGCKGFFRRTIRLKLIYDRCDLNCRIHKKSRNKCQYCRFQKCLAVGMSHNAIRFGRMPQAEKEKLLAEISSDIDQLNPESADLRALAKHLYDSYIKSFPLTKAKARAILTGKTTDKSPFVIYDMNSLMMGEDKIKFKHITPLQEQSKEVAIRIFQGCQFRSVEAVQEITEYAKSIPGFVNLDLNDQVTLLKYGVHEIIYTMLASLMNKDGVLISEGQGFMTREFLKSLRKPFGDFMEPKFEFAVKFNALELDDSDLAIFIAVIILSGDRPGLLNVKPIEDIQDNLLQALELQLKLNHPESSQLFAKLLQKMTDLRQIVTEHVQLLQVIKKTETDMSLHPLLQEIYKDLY
Chain of Aromatase (Homo sapiens) (P11511 whole entry, looked up): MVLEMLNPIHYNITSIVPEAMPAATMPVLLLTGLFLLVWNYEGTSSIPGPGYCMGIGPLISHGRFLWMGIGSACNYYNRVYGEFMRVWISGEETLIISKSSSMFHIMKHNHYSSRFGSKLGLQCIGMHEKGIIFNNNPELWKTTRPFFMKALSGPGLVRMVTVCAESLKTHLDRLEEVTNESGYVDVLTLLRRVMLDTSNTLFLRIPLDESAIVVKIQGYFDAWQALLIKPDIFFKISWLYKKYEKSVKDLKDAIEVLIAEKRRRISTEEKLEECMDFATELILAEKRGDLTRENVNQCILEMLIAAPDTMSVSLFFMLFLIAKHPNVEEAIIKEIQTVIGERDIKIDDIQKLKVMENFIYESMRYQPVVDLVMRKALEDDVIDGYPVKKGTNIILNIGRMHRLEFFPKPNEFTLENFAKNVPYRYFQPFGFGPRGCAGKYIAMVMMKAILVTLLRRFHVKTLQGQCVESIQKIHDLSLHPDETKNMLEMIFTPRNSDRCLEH

Regarding `CNC`, the Potency entry (in assay [1]; in assay [2]; in assay [3]; in the assay with Aromatase (Homo sapiens); in [4]; in [5]) was “inactive” in each case. The Potency entry in [6], in [8], in assay [9], in assay [10], in assay [11] and in assay [13] was “inactive” each time. In addition, the result in assay [7], in assay [12] and in assay [14] was inactive.
In the case of `CCn1cc[n+](C)c1C`, the Potency result (in assay [1]; in assay [2]; in assay [3]; with Aromatase (Homo sapiens); in assay [4]; in assay [5]) was “inactive” in each case. Also, the Potency result in assay [6], in [8], in [10], in [11] and in [13] was “inactive” throughout. Further, the outcome in assay [7] and in [12] was inactive.
In the case of `CCCCCCCCn1cc[n+](C)c1`, the Potency in [1] was 54.4 µM (active); in assay [15] it was 27.3 µM (active) and 54.9 µM (active); in the assay with Aromatase (Homo sapiens), 34.3 µM (active) and 27.5 µM (active) and 55 µM (active); in assay [9] it was 4.32 µM (active) and 5.49 µM (active). Also, the Potency entry in assay [16], in assay [3], in assay [4], in [5], in assay [6] and in assay [10] was “inactive” throughout. Besides, the Potency result in [11] and in assay [13] was “inactive” throughout. In addition, the result in assay [12] was inactive.
In the case of `O=C(O)C(Cl)(Cl)Cl`, the Potency entry (in assay [1]; in assay [15]; in assay [16]; in [2]; in assay [3]; with Aromatase (Homo sapiens)) was “inactive” in each case. For the same molecule, the Potency result in assay [4], in assay [6], in assay [8], in [9], in assay [10] and in [11] was “inactive” each time. In addition, the Potency entry in [13] is “inactive”. Further, the result in assay [7], in assay [12] and in assay [14] was inactive.
For the molecule `O=C(O)COc1ccc(Cl)cc1Cl`, the Potency result in assay [1], in assay [2], in assay [3], in assay [6], in assay [9] and in [10] was “inactive” in each case. For the same molecule, the Potency entry in assay [11] and in assay [13] was “inactive” in each case. The outcome in [14] was inactive.
On to `CCC[N+]1(C)CCCC1`, for which the Potency entry in assay [1], in assay [2], in [3], in assay [6], in assay [9] and in assay [10] was “inactive” throughout. Also, the Potency result in [11] and in assay [13] was “inactive” each time. Further, the result in assay [12] and in [14] was inactive.
As to `CCCn1cc[n+](C)c1`, the Potency result (in [1]; in [2]; in [3]; with Aromatase (Homo sapiens); in assay [4]; in assay [6]) was “inactive” in each case. Moreover, the Potency result in [8], in assay [9], in [10], in [11] and in [13] was “inactive” throughout. Moreover, the result in assay [7], in [12] and in assay [14] was inactive.
On to `CC(=O)O`, for which the Potency entry (in assay [1]; in assay [16]; in assay [2]; in assay [3]; with Aromatase (Homo sapiens); in assay [4]) was “inactive” each time. The Potency entry in [5], in [6], in assay [8], in assay [9], in assay [10] and in assay [11] was “inactive” each time. The Potency result in [13] was “inactive”.
For `CN(C)[C@@H]1C(=O)C(C(N)=O)=C(O)[C@@]2(O)C(=O)C3=C(O)c4c(O)cccc4[C@@](C)(O)[C@H]3[C@H](O)[C@@H]12`, the Potency result (in assay [1]; in assay [16]; in assay [2]; in [3]; with Aromatase (Homo sapiens); in assay [4]) was “inactive” throughout. For the same molecule, the Potency result in assay [5], in assay [6], in assay [9], in assay [10], in [11] and in assay [13] was “inactive” throughout. The outcome in [7] was inactive.
As to `O=c1[nH]c(=O)n(Cl)c(=O)n1Cl`, the Potency result (in assay [1]; in assay [16]; in assay [2]; in assay [3]; with Aromatase (Homo sapiens); in assay [4]) was “inactive” each time. Also, the Potency result in [5], in assay [6], in [9], in assay [10], in assay [11] and in assay [13] was “inactive” throughout. Further, the outcome in assay [7] was inactive.
